Screening data from PubChem.
Only some compounds are listed: those with a hit (about 11% of all), similar ones and a draw of the others.
HCV inh: HCV inhibition; Huh7.5.1 HCVcc-Cre infection, luciferase reporter, 44 h; Potency, µM (highest dose often 41.8 µM), without a hit: at the top dose activity change, negative = inhibition, actives largely listed as inhibitors; 340,000 tested, 3.4% active
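A cell-based infection assay in which seeded cells (1,000 per well) receive test compound after 4 h, are inoculated with HCVcc-Cre at approximately 0.5 moi, and are incubated 44 h before luminescence detection.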
Pf growth 48h: inhibits P. falciparum growth in the first generation, 48 h; P. falciparum luciferase growth in erythrocytes, 48 h; Potency, µM (series often up to 28.7 µM), for inactives: at the highest dose activity change, negative = inhibition, actives largely listed as inhibitors; AID 504832; 310,000 tested, 5.9% active
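Compounds are pin-transferred into medium, infected erythrocytes (2% hematocrit, 0.1% parasitemia final) are added, and plates sit one parasite generation at 37 C in 5% CO2. Detection reagent is then added and luminescence measured.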
AMA1-RON2 inh: disrupts binding of P. falciparum AMA1 to RON2; 360,000 tested, 0.2% active; AlphaScreen AMA1-biotinylated RON2 peptide binding; Potency, µM (series often up to 58.2 µM), for the others: at the top dose activity change, negative = inhibition, actives largely listed as inhibitors; AID 720542;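 further: 0% = vehicle wells and -100% = peptide control; nearly all actives have a fitted effect of over 45% in size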
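AMA1 (3D7) with his tag at 25 nM final met compounds first, then biotinylated RON2 peptide at 25 nM; detection used donor plus acceptor beads, 10 µg/mL apiece, read by AlphaScreen after 30 min at room temperature.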
AmpC inh no detg: blocks E. coli AmpC beta-lactamase in detergent-free assay; AmpC nitrocefin hydrolysis, absorbance 480 nm, 0.0001% Triton; Potency, µM (top dose mostly 57.1 µM), for the others: at the highest dose activity change, negative = inhibition, hits mostly inhibitors; 330,000 tested, 0.52% active; AID 485341;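 further: plate controls were no compound for no effect and no enzyme for full effect; nearly all actives have a fitted effect of over 20% in size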
Target sequence (P00811 whole entry, looked up): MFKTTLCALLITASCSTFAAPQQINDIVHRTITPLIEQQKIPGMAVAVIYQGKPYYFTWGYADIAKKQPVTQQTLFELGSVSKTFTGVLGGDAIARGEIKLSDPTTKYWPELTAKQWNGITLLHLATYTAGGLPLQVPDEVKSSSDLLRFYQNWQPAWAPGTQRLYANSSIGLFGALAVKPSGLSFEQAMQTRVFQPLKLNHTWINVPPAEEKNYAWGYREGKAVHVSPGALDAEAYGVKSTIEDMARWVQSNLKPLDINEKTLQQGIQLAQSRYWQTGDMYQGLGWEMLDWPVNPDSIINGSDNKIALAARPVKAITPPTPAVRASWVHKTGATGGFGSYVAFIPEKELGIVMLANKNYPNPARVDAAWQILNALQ
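20 mM phosphate pH 7.0 + 0.01% (detergent screen) or 0.0001% Triton X-100; 5.3 nM AmpC reagent; cpd preinc 15 min RT; nitrocefin (800 uM stock) to start; A480 q20 s × 4 min; Activity was normalised to no-enzyme and no-compound control wells.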
AmpC inh detg: blocks E. coli AmpC beta-lactamase in detergent assay. P00811. AmpC hydrolysis of nitrocefin, absorbance 480 nm, 0.01% Triton. Potency, µM (titrated, usually from 114 µM), for inactives: at the highest dose activity change, negative = inhibition, usual class: inhibitors. 370,000 tested, 0.041% active. AID 485294;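 further: 0% = no-compound wells and -100% = no-enzyme wells; nearly all actives have a fitted effect of over 25% in size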
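20 mM phosphate pH 7.0 + 0.01% (detergent screen) or 0.0001% Triton X-100; 5.3 nM AmpC reagent; cpd preinc 15 min RT; nitrocefin (800 uM stock) to start; A480 q20 s × 4 min; Activity was normalised to no-enzyme and no-compound control wells.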
Pf growth 96h: P. falciparum growth inhibition at 96 hour, primary screen for plastid delayed-death inhibitors | Potency, µM (highest dose often 28.7 µM), without a hit: at the highest dose activity change, negative = inhibition, actives largely listed as inhibitors | P. falciparum luciferase reporter growth, 96 h | 320,000 tested, 6.9% active | AID 504834
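Two parasite generations (96 h, 37 C, 5% CO2) of compound exposure in infected erythrocytes (0.05% parasitemia, 2% hematocrit). Luciferase-reporter P. falciparum; decreased luminescence indicates inhibited growth, aimed at apicoplast-acting delayed death.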
An asterisk follows results filed as active; ? = inconclusive; . = no result shown; [ ] = dose if it differs, or a comment. The call rests on the fitted dose curve; in most records, active means well fitted curve in the direction sought with a large enough effect; inconclusive means small, poorly fitted or top-dose-only effect, or another doubt; inactive means no such curve, though single readings can be large; an effect the other way counts as inactive or inconclusive. Unless noted, on the % scale 0 is the no-effect control and ±100 the full control effect; potency means the concentration at half of the fitted maximal effect.

SMILES | HCV inh | Pf growth 48h | AMA1-RON2 inh | AmpC inh no detg | AmpC inh detg | Pf growth 96h
O=C(COCc1cc(-c2cccs2)on1)N1CCN(c2ccc(F)cc2)CC1 | . | . | . | . | 21.0% | .
CC(=O)C(N=Nc1ccccc1)(Sc1nnc(-c2ccccc2)n1-c1ccccc1)C(=O)Nc1ccccc1 (centres undefined) | -15.7% | 13.1µM* | -7.8% | -16.8% | 3.7% | 11.7µM*
CCOC(=O)Cc1csc(SCC(=O)Nc2cc(Cl)ccc2Oc2ccccc2)n1 | 10µM* | -18.7% | 11.5% | 0.2% | -1.4% | .
O=C(NCc1cccnc1)c1nn(-c2ccc(F)cc2)nc1CO | . | . | . | . | -1.5% | .
Oc1cc2c(cc1CN1CCN(c3ccccc3)CC1)CCC2 | ? | 1.65µM* | 28.3% | -24.0% | -15.2% | 2.62µM*
Cc1ccc2nc(NC(=O)c3nc(SCc4ccccc4C)ncc3Cl)sc2c1 | . | . | . | . | 2.5% | .
CCNC(=O)C1(C)CCN(C(=O)c2ccc(C)c(F)c2)C1 (centres undefined) | . | . | 2.6% | . | . | .
CCn1nc(C)c(CCN(C)C(=O)Nc2cc(Cl)ccc2C)c1C | . | . | . | . | 11.8% | .
COc1ccc(N=C2NC(=O)/C(=C/c3ccc(O)c(OC)c3)S2)cc1 | -16.5% | -17.6% | 12.9% | -42.9% | -0.2% | ?
CCOc1ccc(Cc2c(Cl)nc(SC)nc2OC)cc1 | -6.1% | -20.0% | 40.6% | -19.7% | -1.0% | ?
COc1ccc(C2OC(=O)CC2C(=O)NCc2ccc(C)cc2)cc1OC (centres undefined) | 13.4% | -23.1% | -3.1% | -22.3% | 9.9% | 9.28µM*
CC(=O)Nc1ccc(NC(=O)C(Cc2ccccc2)N2Cc3ccccc3C2=O)cc1 (centres undefined) | . | . | . | . | 18.3% | .
CCOC(=O)N1CCN(C(=O)c2ccc3c(c2)N(Cc2cccc(Cl)c2)C(=O)c2ccccc2S3=O)CC1 (centres undefined) | 17.8µM* | 7.38µM* | -7.7% | 131.6% | 2.5% | 19.2%
COc1cccc(OCc2cc(C(=O)NCC3CCCCC3)no2)c1 | 0.5% | 19.8% | 8.4% | -12.3% | ? | 11.7µM*
CC(C)N1CC=C(c2c[nH]c3ccccc23)CC1 | ? | 1.04µM* | 16.4% | -7.7% | -8.8% | ?
C/C=C(\C)C(=O)OC1C(C)=C2C(C1OC(=O)CCCCC)C(C)(OC(C)=O)CC(OC(=O)CCC)C1(O)C2OC(=O)C1(C)O (centres undefined) | . | 4.15µM* | . | 237.8% | 10.3% | 2.94µM*
O=C(c1ccc2c(c1)N(Cc1ccccc1)C(=O)c1ccccc1S2(=O)=O)N1CCOCC1 | . | . | . | . | -10.6% | .
Cc1ccc(C)c(CN2C(=O)c3ccccc3S(=O)c3ccc(C(=O)N4CCN(c5ccccc5F)CC4)cc32)c1 (centres undefined) | . | . | . | . | -0.4% | .
Cc1ccc(S(=O)(=O)CCC(=O)Nc2ccc3c(c2)OCO3)cc1 | 3.3% | -6.2% | -7.4% | -18.2% | -12.8% | -23.7%
COc1ccccc1N=C1NC(=O)/C(=C/c2ccc(N(C)C)cc2)S1 | ? | 0.0928µM* | -7.5% | -38.4% | 0.9% | ?
Cc1cc(C)n(-c2nc(SCC(=O)O)c3c4c(sc3n2)CCCC4)n1 | . | ? | . | -26.3% | -2.5% | ?
CCOC(=O)CC1(NC(=O)c2cc(COc3cccc(OC)c3)on2)CCCCC1 | 10µM* | ? | 10.8% | 34.4% | 3.2% | 8.4%
CCOC(=O)c1cn(CC)c2cc(Cl)c([N+](=O)[O-])cc2c1=O | 8.6% | 13.1µM* | -6.6% | -3.7% | ? | ?
O=C1NC(=Nc2ccc(O)cc2)S/C1=C\C=C\c1ccco1 | -12.6% | ? | -10.5% | 17.8µM* | 1.8% | ?
COc1ccc(Cl)cc1NC(=O)c1cc(C)no1 | 10µM* | 27.9% | 6.8% | -17.6% | 0.2% | 28.9%
CCCCNC(=O)COc1ccccc1[N+](=O)[O-] | 33.4% | 60.7% | 11.8% | -4.6% | -5.6% | 59.5%
